Bioassay records (PubChem BioAssay)
The list is not random: actives were taken first. Their share in the collection is about 2.1%.
aSyn yeast inh: inhibitors of alpha-synuclein toxicity in yeast. hit rate 0.14% among 370,000. Potency, µM (top dose mostly 46.1 µM), without a hit: at the top dose growth rescue (activation), actives largely listed as activators. AID 652106. Yeast expressing alpha-synuclein, growth rescue, BacTiter-Glo, 24 h; note: % of control where 0% means no effect; nearly all actives have a fitted effect of over 65% in size
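Screening used galactose-induced yeast with toxic alpha-synuclein levels, exposed to compound for 24 hr at 30 deg C. Cell growth, read with BacTiter-Glo luminescence, gave the measured signal.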
Abeta rescue: compounds reversing amyloid beta toxicity in yeast; Potency, µM (series often up to 46.1 µM), actives largely listed as activators; yeast expressing A-beta42, growth rescue, OD600, 48 h; response scale: 0% DMSO, 100% iron-clioquinol control; hit rate 0.063% among 410,000; AID 1347071; note: nearly all actives have a fitted effect of over 55% in size
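Yeast growth medium received pinned compounds, then yeast cells expressing toxic A-beta were added; plates incubated at 30 C for 48 hr. Growth read as absorbance at 600 nm, normalized to DMSO and equimolar FeCl3 plus clioquinol controls.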
TDP43 rescue: TDP-43 toxicity inhibition in yeast; TDP-43 expressing yeast growth rescue, BacTiter-Glo, 24 h; Potency, µM (top dose mostly 46.1 µM), for inactives: at the highest dose growth rescue (activation), usual class: activators; hit rate 1.8% among 410,000; AID 652104; note: % of control where 0% means no effect; nearly all actives have a fitted effect of over 50% in size
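Cell-based yeast growth screen: TDP-43 expression induced in galactose, inoculum OD600=0.02 after raffinose pregrowth to mid-log. Read-out BacTiter-Glo luminescence at 24 hr, 30 deg C; inhibition of toxicity seen as signal increase.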
FUS yeast rescue: rescues growth of FUS-expressing yeast. S. cerevisiae FUS-expressing, growth rescue, OD600, 24 h. Potency, µM (doses to about 76.6 µM), hits mostly activators. hit rate 0.24% among 390,000. AID 1347120;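 note: plate controls were DMSO vehicle for no effect and reference control for full effect; nearly all actives have a fitted effect of over 55% in size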
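Absorbance at 600 nm, taken 24hr after compound addition, measured rescue of FUS-yeast growth at 30C. Induction used 2% galactose with seeding at OD 0.005. Controls: CP55940 from 92uM final, DMSO only.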
An asterisk follows results filed as active; [ ] = remark or other dose. Calls come from the whole dose curve; as a rule, active = well fitted curve in the direction sought with a large enough effect; inconclusive = small, poorly fitted or top-dose-only effect, or another doubt; inactive = no such curve, though single readings can be large; an effect the other way counts as inactive or inconclusive. Potency is the fitted concentration of half-maximal effect.

`CCn1c(CN2c3ccccc3Sc3ccccc32)n[nH]c1=S` gave aSyn yeast inh 21%, Abeta rescue 16µM*, TDP43 rescue 0% and FUS yeast rescue inactive.
CCCc1nc(SC)ncc1C(=O)N1CCN(c2ccc(Cl)cc2)CC1 was read as Abeta rescue inactive, TDP43 rescue 35µM* and FUS yeast rescue inactive.
C=C(c1nc2ccccc2s1)C1Cc2cccc3c2N(CCC3)C1 (stereo unspecified) was read as aSyn yeast inh -78%.
COC(=O)c1sc(Nc2ccccc2)nc1C was read as aSyn yeast inh -13%, Abeta rescue inactive, TDP43 rescue 13µM* and FUS yeast rescue inactive.
`CC(=O)c1cccc(NC(=O)c2nc(-c3ccccc3)n(-c3ccccc3)n2)c1` gave Abeta rescue inactive, TDP43 rescue 0% and FUS yeast rescue inactive.
O=C(NC(=S)NCc1ccccc1)c1ccccc1F was read as Abeta rescue inactive, TDP43 rescue inconclusive and FUS yeast rescue inactive.
O=c1c2ccc([N+](=O)[O-])cc2ncn1CCOc1ccccc1 was read as aSyn yeast inh 3%, Abeta rescue inactive, TDP43 rescue 23%[9.22 µM] and FUS yeast rescue inactive.
Screening COc1ccc(C2(c3ccc(OC)cc3)NC(=O)N(CC(=O)NC3(C#N)CCCC3)C2=O)cc1 returned aSyn yeast inh 0%, Abeta rescue inactive and TDP43 rescue 6%.
CCC(C)(C)n1nnnc1C(c1cccnc1)N1CCC(Cc2ccccc2)CC1 (stereo unspecified) was read as aSyn yeast inh inconclusive, Abeta rescue inactive, TDP43 rescue 10µM* and FUS yeast rescue inactive.
For CC1(C(=O)Nc2ccc3c(c2)OCCO3)CCN1C(=O)C1(c2ccc(Cl)cc2)CCC1 (stereo unspecified) the results were aSyn yeast inh 13%, Abeta rescue inactive, TDP43 rescue 13% and FUS yeast rescue inconclusive.
Screening Cc1cc(Br)cn2c(Cc3ccccc3)c(-c3ccco3)nc12 returned aSyn yeast inh 1%, Abeta rescue inactive, TDP43 rescue 11µM* and FUS yeast rescue inactive.
Screening CCNc1nc(NCC)n2c(SC(C(=O)Nc3cc(C)ccc3C)c3ccccc3)nnc2n1 (stereo unspecified) returned aSyn yeast inh -4%, Abeta rescue inactive, TDP43 rescue -8% and FUS yeast rescue 32µM*.
`Cc1ccc(S(=O)(=O)CCC(=O)c2ccc(O)cc2O)cc1` gave aSyn yeast inh 7%, Abeta rescue inactive, TDP43 rescue 14µM* and FUS yeast rescue inactive.
`CCN(CC)CCCNC(=O)c1ccc2c(c1)NC(=O)C(CS(=O)(=O)Cc1ccc(F)cc1Cl)N2` (stereo unspecified) gave Abeta rescue inactive, TDP43 rescue -1% and FUS yeast rescue 25µM*.
COc1ccc(/C=N/Nc2nc(N3CCCCC3)nc(N3CCCCC3)n2)cc1[N+](=O)[O-] was read as aSyn yeast inh -2%, Abeta rescue inactive, TDP43 rescue -4% and FUS yeast rescue inconclusive.
CCCC(=O)N1CCN(c2nc(CC(C)C)c3c(c2C#N)CCC3)CC1 was read as aSyn yeast inh 1%, Abeta rescue inactive, TDP43 rescue 11µM* and FUS yeast rescue inconclusive.
For CCCC(C)NC(=O)CC1Oc2ccccc2NC1=O (stereo unspecified) the results were FUS yeast rescue inactive.
For O=C(O)c1ccc(Nc2ccc(F)c(F)c2)c([N+](=O)[O-])c1 the results were aSyn yeast inh 6%, Abeta rescue inactive, TDP43 rescue 11µM* and FUS yeast rescue inactive.
COc1ccc(C(O)c2nc(-c3ccc(F)cc3OC)cs2)cc1 (stereo unspecified) was read as aSyn yeast inh 0%, Abeta rescue inconclusive, TDP43 rescue 22µM* and FUS yeast rescue inactive.
For Cc1cccc(C)c1N1C(=O)c2cccc([N+](=O)[O-])c2C1=O the results were aSyn yeast inh 2%, Abeta rescue inactive and TDP43 rescue inconclusive.
For O=C(NC(=S)NCCc1ccc(Cl)cc1)c1ccco1 the results were aSyn yeast inh -1%, Abeta rescue inconclusive, TDP43 rescue 14µM* and FUS yeast rescue inactive.
C[C@@H](N)P(=O)(O)C[C@H](Cc1ccccc1)C(=O)O was read as FUS yeast rescue inactive.
For Cn1cccc1C(=O)N1CCN(c2cccc(C(F)(F)F)c2)CC1 the results were aSyn yeast inh 3%, Abeta rescue inactive, TDP43 rescue inconclusive and FUS yeast rescue inactive.
COC1=C(Nc2ccc(OC)cc2)C(=O)C(OC)=C(Nc2ccc(OC)cc2)C1=O was read as aSyn yeast inh -1%, Abeta rescue inactive, TDP43 rescue 21% and FUS yeast rescue inactive.
